Measurements reported in PubChem BioAssay (Tox21).
Inconclusive results are not listed. Where a call stands in place of a potency, no number is given. The source made the active and inactive calls. Calls come from the whole dose curve; as a rule, active = well fitted inhibition curve with a large enough effect in the signal ratio in the repeat runs (not every such curve was filed as active); inconclusive = weak or mixed curves, or effect the other way; inactive = flat fitted curve, though single readings scatter; the % refers to the signal ratio.

assay: cAMP Responsive Elements (CRE) small molecule antagonists, cell-based qHTS assay (AID 1963591); conditions: CRE-bla HEK293T, beta-lactamase FRET ratio; series mostly up to 92.4 µM; activity change, negative = inhibition: at the top concentration
Text: U.S. Tox21 Program National Center for Advancing Translational Sciences [NCATS] Division of Preclinical Innovation [DPI] U.S. Environmental Protection Agency [EPA] National Institutes of Environmental Health Sciences [NIEHS] National Toxicology Program [NTP] U.S. Food and Drug Administration [FDA] Tox21 Assay Overview: CREB (cyclic-AMP Responsive Element Binding Protein) is a cellular transcription factor. It binds to certain DNA sequences called cAMP Responsive Elements (CRE) and regulates the transcription of the genes. […] This cell line can be used to find agonists/antagonists of the cyclic AMP signaling pathway. The activation of the report gene under culture conditions can be detected by fluorescence intensity. This cell line has been used to screen the Tox21 10K compound library to […].
Tox21 Assay Protocol Summary: CRE-bla Hek 293T cells were suspended in assay medium (DMEM containing 10% dialyzed FBS, 0.1 mM NEAA, 1 mM sodium pyruvate and 25 mM HEPES) and dispensed at 2,000 cells/4 uL /well into 1536-well black wall/clear bottom plates using a Multidrop Combi (ThermoFisher Scientific, Waltham, MA) dispenser. After the assay plates were incubated at 37 C/5% CO2 for 18 hrs, 23 nL of compounds dissolved in DMSO, positive controls or DMSO only was transferred to the assay plate by a pintool workstation (Kalypsys, San Diego, CA), followed by addition of 1 […] uL of 1.25uM NKH477 (0.25 uM as final concentration) in assay medium using a Flying Reagent Dispenser (Aurora Discovery, San Diego, CA). The plates were incubated at 37 C and 5% CO2 for 3 hrs. Then 1 uL of LiveBLAzer B/G FRET substrate (Invitrogen, Carlsbad, CA) was added to each well using Bioraptr Flying Reagent Dispenser (FRD, Aurora Discovery, San Diego, CA). The plates were incubated at room temperature for 2 h.
Potency is the fitted concentration of half-maximal effect.

Row | SMILES | Potency | activity change, negative = inhibition
1 | CN1C(C(=O)Nc2ccccn2)=C(O)c2ccccc2S1(=O)=O | inactive | 
2 | COc1ccc(C(Cl)=C(c2ccc(OC)cc2)c2ccc(OC)cc2)cc1 | inactive | 
3 | CC1=C(C)S(=O)(=O)CCS1(=O)=O | inactive | 
4 | O=C1NC(=O)c2ccccc21 | inactive | 
5 | Cc1cc(=O)[nH]c(C(C)C)n1 | inactive | 
6 | O=C(Cl)c1cccc(C(=O)Cl)c1 |  | -3.05% (inactive)
7 | S=c1nc[nH]c2nc[nH]c12 |  | 19.9% (inactive)
8 | CCCCC(C=O)CC (stereo not given) | inactive | 
9 | O=C(O)CN(CC(=O)O)CC(=O)O | inactive | 
10 | O=C(O)CS | inactive | 
11 | CNC[C@H](O)c1cccc(O)c1 | inactive | 
12 | O=C1NS(=O)(=O)c2ccccc21 | inactive | 
13 | CCCCCCCCCCCCCCCCO | inactive | 
14 | Cc1ccc([N+](=O)[O-])cc1S(=O)(=O)O | inactive | 
15 | Cc1[nH]c(=O)c(C#N)cc1-c1ccncc1 |  | 12.4% [at 42.4 µM] (inactive)
16 | Cc1cccc(C)c1 | inactive | 
17 | CCCCCCCC(=O)O | inactive | 
18 | O=C(O)c1ccccc1 | inactive | 
19 | CCC(C)(O)CCCC(C)C (stereo not given) | inactive | 
20 | Cc1cn([C@H]2C[C@H](N=[N+]=[N-])[C@@H](CO)O2)c(=O)[nH]c1=O | inactive | 

Row | SMILES | Potency | activity change, negative = inhibition
21 | CCCC(O)C(CC)CO (stereo not given) | inactive | 
22 | CC/C=C(\C(=O)N[C@@H]1C(=O)N2C(C(=O)OCOC(=O)C(C)(C)C)=C(COC(N)=O)CS[C@H]12)c1csc(N)n1 |  | 1.33% [at 42.4 µM] (inactive)
23 | c1ccc2cc3c(ccc4ccccc43)cc2c1 |  | 9.51% (inactive)
24 | CC(COc1ccccc1)N(CCCl)Cc1ccccc1 (stereo not given) | inactive | 
25 | CC/C(C)=N/O | inactive | 
26 | Nc1ccc(S(=O)(=O)Nc2nccs2)cc1 | inactive | 
27 | CC1(C)CC(N=C=O)CC(C)(CN=C=O)C1 (stereo not given) | inactive | 
28 | CCCCCCCC(=O)OC | inactive | 
29 | CCOc1ccc(NC(C)=O)cc1 | inactive | 
30 | c1ccc2c(c1)ccc1ccccc12 |  | -3.34% (inactive)
31 | CC(C)=CCO | inactive | 
32 | CCCCCCCCCCC=CC1CC(=O)OC1=O (stereo not given) | inactive | 
33 | C/C=C/c1ccc(OC)cc1 | inactive | 
34 | CCCCOC(=O)CCCCCCCCC(=O)OCCCC | inactive | 
35 | CC(C)(CO)CO | inactive | 
36 | CN(C)CCN(Cc1cccs1)c1ccccn1 | inactive | 
37 | Nc1ncn([C@@H]2O[C@H](CO)[C@@H](O)[C@H]2O)c(=O)n1 | 40.3 µM (active) | 
38 | NCCOCCO | inactive | 
39 | CC1(C)OC[C@@H]2O[C@@]3(C(=O)O)OC(C)(C)O[C@H]3[C@@H]2O1 | inactive | 
40 | COC(=O)C(C)Oc1ccc(Oc2ncc(C(F)(F)F)cc2Cl)cc1 (stereo not given) | inactive | 
